# Measured values as given in PMC6792352, “Limited Chemical Structural Diversity Found to Modulate Thyroid Hormone Receptor in the Tox21 Chemical Library” (Environmental Health Perspectives, 2019).
# Counter-ions that a name gives are not always drawn.
# Tested on: thyroid hormone receptor (endogenous TRα and TRβ)
# Set-up: species or system GH3-TRE-Luc (rat pituitary); GH3-TRE-Luc luciferase reporter, antagonist mode against 1 nM T3, loss of signal, qHTS
# Details: read-out: Average AC50 (uM) GH3-TRE-Antag, antagonist mode, 1 nM T3, no GH3 cytotoxicity hit, Average AC50 (uM) GH3-TRE-Antag, 24 h
row,SMILES,AC50
1,Nc1ccc2cc3ccc(N)cc3nc2c1 [Proflavin hydrochloride],3.25 µM
2,CCCCCCCCCCCCOS(=O)(=O)O [Ammonium dodecyl sulfate],80.2 µM
3,N=C(N)NC(=O)c1nc(Cl)c(N)nc1N [Amiloride hydrochloride],56.7 µM
